Among all 5,500 compounds or so, about 2,000 (36%) were called active. About 18% were inconclusive and are not listed. The list shows a part of the results. Unmarked numbers belong to inactive results. No stated cut-off is given here; in the data, active means normalized growth mostly below about 0.91 (no sharp cut-off); inconclusive means no clear call, values can overlap the other calls; inactive means mostly above about 0.92.
Test: chemical genetic growth profiling, strain panel (AID 1159580);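 further: tested at 20 µM; growth read once vehicle control cultures reached saturation at 30 °C; 1 = growth at the plate median or of vehicle wells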
Settings: growth OD
[1] = S. cerevisiae deletion strains, locus YGR078C, strain PAC10, stronger effect = lower value
[2] = S. cerevisiae deletion strains, locus YMR307W, strain GAS1, stronger effect = lower value
[3] = S. cerevisiae deletion strains, locus YNL153C, strain GIM3, stronger effect = lower value
[4] = S. cerevisiae deletion strains, locus YAL013W, strain DEP1, stronger effect = lower value
[5] = S. cerevisiae deletion strains, locus YBR229C, strain ROT2, stronger effect = lower value
[6] = S. cerevisiae deletion strains, locus YDL101C, strain DUN1, stronger effect = lower value
[7] = S. cerevisiae deletion strains, locus YDL134C, strain PPH21, stronger effect = lower value
[8] = S. cerevisiae deletion strains, locus YDR150W, strain NUM1, stronger effect = lower value
[9] = S. cerevisiae deletion strains, locus YEL061C, strain CIN8, stronger effect = lower value
[10] = S. cerevisiae deletion strains, locus YHR030C, strain SLT2, stronger effect = lower value
[11] = S. cerevisiae deletion strains, locus YHR087W, strain rtc3, stronger effect = lower value
[12] = S. cerevisiae deletion strains, locus YJR043C, strain POL32, stronger effect = lower value
[13] = S. cerevisiae deletion strains, locus YJR075W, strain HOC1, stronger effect = lower value
[14] = S. cerevisiae deletion strains, locus YLR039C, strain RIC1, stronger effect = lower value
[15] = S. cerevisiae deletion strains, locus YLR058C, strain SHM2 (second series), stronger effect = lower value
[16] = S. cerevisiae deletion strains, locus YLR085C, strain ARP6, stronger effect = lower value
[17] = S. cerevisiae deletion strains, locus YLR262C, strain YPT6, stronger effect = lower value
[18] = S. cerevisiae deletion strains, locus YML094W, strain GIM5, stronger effect = lower value
[19] = S. cerevisiae deletion strains, locus YMR219W, strain ESC1, stronger effect = lower value
[20] = S. cerevisiae deletion strains, locus YMR263W, strain SAP30, stronger effect = lower value
[21] = S. cerevisiae deletion strains, locus YNL298W, strain CLA4 (second series), stronger effect = lower value
[22] = S. cerevisiae deletion strains, locus YNL322C, strain KRE1, stronger effect = lower value
[23] = S. cerevisiae deletion strains, locus YNR030W, strain Alg12, stronger effect = lower value
[24] = S. cerevisiae deletion strains, locus YPL055C, strain LGE1, stronger effect = lower value
[25] = S. cerevisiae deletion strains, locus YPL241C, strain CIN2, stronger effect = lower value
[26] = S. cerevisiae deletion strains, locus YPR135W, strain CTF4, stronger effect = lower value
[27] = S. cerevisiae deletion strains, locus YCL061C, strain MRC1, stronger effect = lower value
[28] = S. cerevisiae deletion strains, locus YJL187C, strain SWE1, stronger effect = lower value

SMILES: CNc1cc(NS(=O)(=O)c2ccc(N)cc2)nc(NC)n1
- normalized growth (S. cerevisiae deletion strains, locus YAL040C, strain CLN3, stronger effect = lower value): 0.991
- normalized growth (S. cerevisiae deletion strains, locus YCL061C, strain MRC1 (second series), stronger effect = lower value): 0.986
- normalized growth (S. cerevisiae deletion strains, locus YDR363W, strain ESC2, stronger effect = lower value): 0.974
- normalized growth (S. cerevisiae deletion strains, locus YER002W, strain NOP16, stronger effect = lower value): 0.98
- normalized growth [1]: 0.994
- normalized growth [2]: 1
- normalized growth [3]: 1.01
- normalized growth (S. cerevisiae deletion strains, locus YNL175C, strain NOP13, stronger effect = lower value): 0.993
- normalized growth (S. cerevisiae deletion strains, locus YNL197C, strain WHI3, stronger effect = lower value): 0.991
- normalized growth (S. cerevisiae deletion strains, locus YNL224C, strain SQS1, stronger effect = lower value): 0.994
- normalized growth (S. cerevisiae deletion strains, locus YOR083W, strain WHI5 (second series), stronger effect = lower value): 0.993

SMILES: CCC(=O)Nc1cc(F)ccc1C
- normalized growth [4]: 0.999
- normalized growth [5]: 1
- normalized growth [6]: 1
- normalized growth [7]: 1
- normalized growth [8]: 0.968
- normalized growth [9]: 0.997
- normalized growth [1]: 1
- normalized growth [10]: 0.985
- normalized growth [11]: 1.01
- normalized growth [12]: 0.985
- normalized growth [13]: 1
- normalized growth (S. cerevisiae deletion strains, locus YKL190W, strain CNB1, stronger effect = lower value): 1.01
- normalized growth [14]: 1.01
- normalized growth [15]: 1
- normalized growth [16]: 1.02
- normalized growth [17]: 1.01
- normalized growth [18]: 1.01
- normalized growth [19]: 0.997
- normalized growth [20]: 0.996
- normalized growth (S. cerevisiae deletion strains, locus YNL128W, strain TEP1, stronger effect = lower value): 0.998
- normalized growth [3]: 0.987
- normalized growth [21]: 1.01
- normalized growth [22]: 0.997
- normalized growth [23]: 1.01
- normalized growth [24]: 1.09
- normalized growth [25]: 0.89
- normalized growth [26]: 0.987
- normalized growth (S. cerevisiae strains, strain wild type, stronger effect = lower value): 1.01

SMILES: CC(C)(C)C(=O)Nc1ccc(F)cc1
- normalized growth [4]: 1
- normalized growth [5]: 1
- normalized growth [27]: 0.991
- normalized growth [6]: 0.994
- normalized growth [7]: 1.02
- normalized growth [8]: 0.985
- normalized growth [9]: 1.01
- normalized growth [1]: 0.999
- normalized growth [10]: 1.02
- normalized growth [11]: 1
- normalized growth [28]: 1.01
- normalized growth [12]: 1.01
- normalized growth [13]: 0.962
- normalized growth [14]: 1.07
- normalized growth [15]: 1.01
- normalized growth [16]: 1.05
- normalized growth [17]: 1.01
- normalized growth [18]: 1
- normalized growth [19]: 1
- normalized growth [20]: 1
- normalized growth [3]: 0.995
- normalized growth [21]: 1.04
- normalized growth [22]: 0.994
- normalized growth [23]: 1.02
- normalized growth (S. cerevisiae deletion strains, locus YOL006C, strain TOP1, stronger effect = lower value): 1.01
- normalized growth [24]: 0.946
- normalized growth [25]: 1.01
- normalized growth [26]: 0.956

SMILES: CC(C)(C)c1ccc(NC(=O)Cc2cc(F)cc(F)c2)cc1
- normalized growth [4]: 0.993
- normalized growth [5]: 0.995
- normalized growth [27]: 0.97
- normalized growth [6]: 1.02
- normalized growth [8]: 0.902
- normalized growth [9]: 0.997
- normalized growth [1]: 0.979
- normalized growth [10]: 0.988
- normalized growth [11]: 0.984
- normalized growth [28]: 0.985
- normalized growth [12]: 1
- normalized growth [13]: 0.933
- normalized growth [14]: 0.939
- normalized growth [15]: 0.986
- normalized growth [16]: 1.26 [resistant] (active)
- normalized growth [17]: 0.941
- normalized growth [18]: 0.994
- normalized growth [19]: 0.988
- normalized growth [20]: 1
- normalized growth [2]: 1.05
- normalized growth [3]: 0.989
- normalized growth [21]: 0.97
- normalized growth [22]: 0.985
- normalized growth [23]: 0.985
- normalized growth [24]: 0.885
- normalized growth [25]: 0.949
- normalized growth [26]: 1
